In PubChem BioAssay (NCI):
About 79,000 compounds went through this panel and 15% of them were active in at least one assay; those are over-represented in the sample as a whole. A number with no mark means an inactive call. The source made the active and inactive calls. Cut-off read from the data, not from the text of the source: active = growth inhibition above about 70%; inactive = the rest.

What was measured:
[1] = NCI Yeast Anticancer Drug Screen. Data for the rad50 strain (AID 155);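 note: 0% = growth of vehicle-only cultures of the same strain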; settings: S. cerevisiae rad50 strain growth inhibition; at 50.0 µM; active compounds read high
Method in brief: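 Compounds were tested on a yeast strain with an engineered DNA damage repair alteration; the reported value is growth inhibition normalised to vehicle treatment.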

[2] = NCI Yeast Anticancer Drug Screen. Data for the mec2-1 strain (AID 157); settings: S. cerevisiae mec2-1 strain, at 50.0 µM, active compounds read high
Method in brief: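 Vehicle-treated cultures served as reference for growth inhibition of compound-exposed mec2-1 yeast.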

[3] = NCI Yeast Anticancer Drug Screen. Data for the sgs1 mgt1 strain (AID 161);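 note: 0% = growth of cultures given vehicle only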; settings: S. cerevisiae sgs1 mgt1 strain, at 50.0 µM, active compounds read high
Method in brief: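 Mutant yeast exposed to compound; growth scored against vehicle-only wells.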

[4] = NCI Yeast Anticancer Drug Screen. Data for the cln2 rad14 strain (AID 165);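 note: 0% = growth equal to vehicle treated cultures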; settings: S. cerevisiae cln2 rad14 strain, at 50.0 µM, active compounds read high
Method in brief: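 Each compound was tested on cln2 rad14 yeast. Inhibition of growth was calculated against vehicle-exposed controls.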

[5] = NCI Yeast Anticancer Drug Screen. Data for the bub3 strain (AID 167); settings: S. cerevisiae bub3 mutant strain, at 50.0 µM, active compounds read high
Method in brief: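 Growth of a checkpoint-deficient yeast mutant is measured after compound exposure. Values represent inhibition relative to vehicle.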

[6] = NCI Yeast Anticancer Drug Screen. Data for the mlh1 rad18 strain (AID 175); settings: S. cerevisiae mlh1 rad18 strain growth inhibition; at 50.0 µM; active compounds read high
Method in brief: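 Vehicle-treated cultures served as the reference for growth inhibition in a yeast strain carrying DNA damage repair alterations exposed to each compound.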

Row | Compound | growth inhibition [1] | growth inhibition [2] | growth inhibition [3] | growth inhibition [4] | growth inhibition [5] [%] | growth inhibition [6]
1 | CN(C)N=Nc1c(F)cccc1F | -5.85% | -13.8% | -28.6% | 20.4% | 8.9 | 0.65%
2 | O=C1c2ccccc2C(=O)c2c(Cl)ccc(O)c21 | 3.15% | 11.2% | 3.8% | 0.1% | 30.4 | 19.9%
3 | O=[N+]([O-])c1ccc(Nc2nc3ccccc3s2)cc1 | 6.75% | 11.8% | -24.7% | -21.5% | 5.75 | 15.2%
4 | Cc1ccc(C2=CSC3=NCCN23)cc1Cl | -29.9% | -43.8% | 5.3% | -6.3% | -17.9 | 23.4%
5 | O=C(CC(=O)CC(O)(C(F)(F)F)C(F)(F)F)CC(O)(C(F)(F)F)C(F)(F)F | 73.1% (active) | 65.1% | 79.8% (active) | 59% | 55.9 | 78.2% (active)
6 | Nc1ccc([N+](=O)[O-])cc1C(=O)O | 5.1% | 0.9% | -6.8% | -15.7% | 3.05 | 0%
7 | S=C([S-])[P+](C1CCCCC1)(C1CCCCC1)C1CCCCC1 | -30.9% | -39.1% | -28.2% | -29.2% | -39.1 | -39.2%
8 | Nc1ncnc2c1ncn2CCOCC(O)CO (stereo not drawn) | -0.75% | -4.3% | -5.95% | -15.4% | -7.7 | -19.9%
9 | N#C/C(=N\NC(=O)c1cccs1)c1ccccc1Cl | -5.65% | 1.2% | 8% | -33.1% | 9.7 | 3.45%
10 | N#C/C(=C\Nc1ccccn1)C(=O)c1ccco1 | 6.85% | -19.8% | -19.6% | -0.5% | -55.9 | -3.05%
11 | Cc1cc(C)c2c(c1)C(=O)c1ccccc1C2=O | 42.6% | 47.1% | 47.4% | 38% | 30.9 | 58.8%
12 | COC(=O)C1(C2CCc3cc(OC)ccc3C2=O)NC(=S)NC(=O)C1C#N (stereo not drawn) | -2.8% | -4.45% | -18.2% | -4.05% | -21.1 | -6.65%
13 | CC(=O)NC(Cc1ccc(OC(C)=O)c(OC(C)=O)c1)C(C)=O (stereo not drawn) | -10.4% | 9.7% | -0.7% | -8.3% | -10.6 | 6%
14 | Fc1ccc2nncc(SCc3ccc(Cl)cc3)c2c1 | -4.1% | 2.25% | 4% | -22.4% | 4.85 | -0.65%
15 | NC(=O)COc1ccc(Br)cc1Br | -0.1% | -3.15% | -12.7% | 13.6% | -6.3 | 11.8%
16 | COc1cccc2c1CCC1=CC(=O)CCC12C (stereo not drawn) | 22.1% | 5.5% | 17.9% | 28.8% | 16.9 | -0.65%
17 | C=C(C)COc1ccc(C2OCC(CC)C(CCC)O2)cc1 (stereo not drawn) | -4.3% | -10.6% | -7.5% | -45% | 5 | -9.25%
18 | CCN(CC)C(=S)N=N/C(C)=C1/C=CC=CN1O | 1.4% | 0.4% | 14.6% | 13.6% | 16.2 | 74% (active)
19 | C=CCSc1nc2ccc(N=Cc3ccc([N+](=O)[O-])cc3)cc2s1 | 2.05% | -12.5% | -8.7% | -14.6% | 5.95 | -21.2%

Row | Compound | growth inhibition [1] | growth inhibition [2] | growth inhibition [3] | growth inhibition [4] | growth inhibition [5] [%] | growth inhibition [6]
20 | O=C(O)c1ccc2c(c1)CC1(C2)Cc2ccccc2C1=O (stereo not drawn) | -16.4% | -4.9% | -8.2% | -14.2% | 6.15 | -2.75%
21 | CC(C)CCNC(=O)CS(=O)(=O)c1ccc(N)cc1 | -2.15% | -3.05% | -11.9% | -34.2% | -23.1 | -8.55%
22 | NC(=O)CCn1ccc2ccccc21 | 0.5% | -5.8% | 0% | -1.25% | 5 | -0.85%
23 | CC(=O)Nc1ccc(SC#N)c2c(NC(C)=O)cccc12 | 44.6% | 27.5% | 56.5% | 27.6% | 30.4 | 47.7%
24 | O=C(NNC(=S)Nc1cccc(Cl)c1)c1ccncc1 | 21.8% | 6.5% | 26.6% | 9.45% | 19.9 | -9.55%
25 | O=c1c2cnccc2cc2n1CCc1c-2[nH]c2ccccc12 | 88.4% (active) | 89.3% (active) | 88.8% (active) | 90.2% (active) | 69.8 | 86.4% (active)
26 | COc1cc(OC)c(NC(=O)CC2SC(N)=NC2=O)cc1Cl (stereo not drawn) | 9.75% | 6.85% | 20.2% | 11% | 25.4 | 20.6%
27 | OCC1CC(c2ccccc2)=NO1 (stereo not drawn) | -19.9% | -11.1% | -11.2% | -20.2% | -3.9 | -17.6%
28 | N#Cc1c(-c2ccccc2)c[nH]c1/N=C/N | -17.6% | -16.8% | -9.75% | -10.4% | -10.2 | -6.5%
29 | O=c1cc(O)nc(CO)[nH]1 | -4.15% | -5.75% | -41.9% | -14.7% | 3.9 | 2.6%
30 | CC(=O)OCC1OC(N2C(=O)/C(=C/c3ccc4c(c3)OCO4)SC2=S)C(OC(C)=O)C(OC(C)=O)C1OC(C)=O (stereo not drawn) | 1.5% | -12.2% | -20.9% | 1.15% | 0.15 | 0.2%
31 | [CH3][Sn]([CH3])([O]C(=O)c1ccc2c(c1)OCO2)[O]C(=O)c1ccc2c(c1)OCO2 | -0.15% | -3.25% | -11% | -12.7% | -9.7 | -9.9%
32 | CCCCCCCSSCCCCCCC | -9.85% | -26.1% | -3.55% | 11.9% | -16 | -0.4%
33 | CCN(CC)CCCCCOC(=O)c1cccc(N)c1 | -5.8% | 0.35% | -16.6% | -45.9% | 27.2 | -10.1%
34 | CN(C)C(=O)C1(C)CC2CCC1C2 (stereo not drawn) | -2.25% | -15.3% | -8.65% | 13.9% | 2.8 | -0.75%
35 | CCOCCC12CCCCC1C/C(=N/OC(C)=O)c1ccccc12 (stereo not drawn) | 9.3% | -5.95% | -0.45% | 1.2% | 15.7 | 35.8%
36 | O=C(O)/C(=C\c1cccc(O)c1)c1ccccc1 | -19.4% | -30.4% | -16.4% | -6.65% | -3.2 | -6%
37 | CCc1ccc[n+](CCc2c[nH]c3ccccc23)c1 | -13% | -0.45% | -10% | 1.35% | 1.35 | -10.5%
38 | COc1ccc(-c2c(C#N)c(S)n(C3OC(COC(C)=O)C(OC(C)=O)C(OC(C)=O)C3OC(C)=O)c(=O)c2C#N)cc1 (stereo not drawn) | -18.1% | -12.2% | -6.3% | -16.3% | 16.4 | 14%
